Pf growth 96h: inhibits malaria parasite growth, 96 h | actives 6.9% (n = 320,000) | AID 504834 | Potency, µM (top dose mostly 28.7 µM), hits mostly inhibitors | P. falciparum luciferase reporter growth, 96 h
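P. falciparum expressing integrated firefly luciferase, in erythrocytes at 2% hematocrit, 0.05% parasitemia, incubated with compounds 96 h at 37 C, 5% CO2. Growth inhibition read as loss of luminescence; two-generation exposure targets delayed-death apicoplast inhibitors.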
Pf growth 48h: inhibits P. falciparum growth in the first generation, 48 h; actives 5.9% (n = 310,000); P. falciparum luciferase growth in erythrocytes, 48 h; Potency, µM (doses to about 28.7 µM), hits mostly inhibitors
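Compounds are pin-transferred into medium, infected erythrocytes (2% hematocrit, 0.1% parasitemia final) are added, and plates sit one parasite generation at 37 C in 5% CO2. Detection reagent is then added and luminescence measured.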
AmpC no deterg: inhibitors of E. coli AmpC beta-lactamase without detergent. AID 485341. actives 0.52% (n = 330,000). AmpC nitrocefin hydrolysis, absorbance 480 nm, 0.0001% Triton. Potency, µM (top dose mostly 57.1 µM), most hits filed as inhibitors; note: nearly all actives have a fitted effect of over 20% in size
Target sequence (P00811 whole entry, looked up): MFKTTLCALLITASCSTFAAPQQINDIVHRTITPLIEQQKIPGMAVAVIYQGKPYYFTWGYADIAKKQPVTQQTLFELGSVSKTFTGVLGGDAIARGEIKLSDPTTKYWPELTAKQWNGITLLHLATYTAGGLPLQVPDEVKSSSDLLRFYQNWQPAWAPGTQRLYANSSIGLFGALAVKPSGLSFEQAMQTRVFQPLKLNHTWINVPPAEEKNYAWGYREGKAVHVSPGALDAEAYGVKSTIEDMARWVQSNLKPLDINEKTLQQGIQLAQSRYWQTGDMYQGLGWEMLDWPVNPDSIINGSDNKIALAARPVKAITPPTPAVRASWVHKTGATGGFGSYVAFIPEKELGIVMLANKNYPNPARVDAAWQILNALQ
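AmpC (5.3 nM in the dispensed reagent) in 20 mM phosphate pH 7.0 with 0.01% (detergent screen) or 0.0001% Triton X-100 was preincubated with compounds for 15 min at room temperature. Nitrocefin was then added from an 800 uM solution, and hydrolysis was followed at 480 nm.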
SARS PLpro yeast: blocks SARS-CoV papain-like protease in a yeast assay; S. cerevisiae expressing SARS-CoV PLpro, growth rescue; Potency, µM (doses to about 32.9 µM), actives largely listed as activators; actives 0.19% (n = 330,000); AID 485353; calls by dose curve; note: nearly all actives have a fitted effect of over 55% in size
Sm TGR inh: S. mansoni TGR enzyme inhibition; Q962Y6; purified TGR, DTNB reduction, TNB absorbance 405 nm; Potency, µM (titrated, usually from 114 µM), usual class: inhibitors; actives 3% (n = 360,000); AID 485364; note: nearly all actives have a fitted effect of over 60% in size
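First, TGR (20 nM dispensed) and NADPH were mixed with compound. Second, a 15 min room-temperature incubation followed. Third, further NADPH and then DTNB were added to start the reaction. Finally, TNB absorbance was monitored kinetically.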
AmpC inh detg: blocks E. coli AmpC beta-lactamase in detergent assay. P00811. AmpC hydrolysis of nitrocefin, absorbance 480 nm, 0.01% Triton. Potency, µM (titrated, usually from 114 µM), actives largely listed as inhibitors. actives 0.041% (n = 370,000); note: nearly all actives have a fitted effect of over 25% in size
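20 mM phosphate pH 7.0 + 0.01% (detergent screen) or 0.0001% Triton X-100; 5.3 nM AmpC reagent; cpd preinc 15 min RT; nitrocefin (800 uM stock) to start; A480 q20 s × 4 min; Activity was normalised to no-enzyme and no-compound control wells.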
Each line names hits and unclear results; the compound was inactive in the other large screens; ! = not confirmed by another sample. An excerpt weighted towards active compounds, which were near 12% of everything screened. Unless noted, calls come from the whole dose curve; as a rule, active = well fitted curve in the direction sought with a large enough effect; inconclusive = small, poorly fitted or top-dose-only effect, or another doubt; inactive = no such curve, though single readings can be large; an effect the other way counts as inactive or inconclusive.

COc1cccc(CN2CC(C(=O)NCCCc3ccncc3)CCC2=O)c1 (centres undefined)	Pf growth 96h 12µM
CC(C)(C)c1cc(CCC(=O)N2CCCC2)cc(C(C)(C)C)c1O	none
Cc1onc(-c2ccccc2Cl)c1C(=O)OCc1cnc(Cl)s1	none
CC(=O)Nc1ccc(-c2csc(NC(=O)c3ccc(C)o3)n2)cc1	Pf growth 96h 9.28µM (no result: Pf growth 48h)
COc1cccc(C(=O)NCc2nc(-c3ccccc3)no2)c1OC	none (no result: Pf growth 96h, Pf growth 48h, AmpC no deterg, SARS PLpro yeast)
Cc1ccc(C)c(Cn2c(=O)n(-c3ccc(CC(=O)NCc4ccco4)cc3)c(=O)c3sccc32)c1	Pf growth 96h inconclusive, AmpC no deterg 11µM, AmpC inh detg inconclusive
CC1CCc2nc3ncn(CC(=O)Nc4cccc(C#N)c4)c(=O)c3cc2C1 (centres undefined)	none (no result: Pf growth 96h, Pf growth 48h, AmpC no deterg, SARS PLpro yeast)
CCc1ccc(N(C(C)=O)C2C=CS(=O)(=O)C2)cc1 (centres undefined)	AmpC no deterg 0.16µM
CC1CCC(NC(=O)C2CCC(CNS(=O)(=O)c3cccc4cccnc34)CC2)CC1 (centres undefined)	Pf growth 96h 11.7µM
CCOc1ccc(-c2csc(/C(C#N)=C\c3ccc(O)c([N+](=O)[O-])c3)n2)cc1	Pf growth 96h 5.2µM, Pf growth 48h inconclusive
CCOC(=O)c1ccc(NC(=O)CCS(=O)(=O)c2ccc(Br)s2)cc1	Pf growth 48h inconclusive, Sm TGR inh 11µM (no result: Pf growth 96h)
CC(=O)[C@@H]1[C@@H]2C(=O)N(Cc3ccccc3)C(=O)[C@@H]2C2c3ccccc3C=CN21 (some centres undefined)	Pf growth 48h inconclusive, Sm TGR inh 44.7µM
CC(C)(C)C(=O)n1nc(-c2ccccc2)oc1=O	Sm TGR inh 32µM
COC(=O)c1[nH]c2ccc(C)cc2c1NC(=O)CN1CCCC(C)(C)C1	Pf growth 96h 12µM, Pf growth 48h inconclusive
CCCc1cc(C(=O)N2CCN(C(c3ccccc3)c3ccccc3)CC2)no1	Pf growth 96h inconclusive, Pf growth 48h 12µM
CC(=O)N1CCC(O)(c2cccc(C(F)(F)F)c2)CC1	none
Cc1ccc(Nc2cc(=O)oc3ccccc23)c(C)c1	Pf growth 96h 0.13µM, Pf growth 48h inconclusive
COCCCNC(=O)c1sc2ncn(CC(=O)Nc3ccc(C)c(Cl)c3)c(=O)c2c1C	none
Cc1cc(C)c(C(=O)/C=C/c2ccco2)c(=O)[nH]1	Sm TGR inh inconclusive
CCN(c1cc(C)cc(C)c1)S(=O)(=O)c1nnc(NC(=O)c2cccs2)s1	none (no result: Pf growth 96h, Pf growth 48h, AmpC no deterg, SARS PLpro yeast)
O=C(Oc1ccccc1F)c1nc(SCc2ccc(F)cc2)ncc1Cl	none (no result: Pf growth 96h, Pf growth 48h, AmpC no deterg, SARS PLpro yeast)
Cc1cc(C)cc(CC2CC(=O)N(c3cc(C)on3)C2=O)c1 (centres undefined)	none
Cc1nn(C)cc1-c1cc(C(=O)O)c2ccccc2n1	none
C=C(C)Cn1c(=O)c2c(nc3n2CCN3c2ccc(F)cc2)n(C)c1=O	none (no result: Pf growth 96h, Pf growth 48h, AmpC no deterg, SARS PLpro yeast)
CCC1(c2ccc(F)cc2)NC(=O)N(CC(=O)NC2CCCCCC2)C1=O (centres undefined)	none (no result: Pf growth 96h, Pf growth 48h, Sm TGR inh, AmpC inh detg)
CCOc1ccc(OCCC(=O)OCC(=O)N2CCN(S(=O)(=O)c3ccc(C)cc3)CC2)cc1	Pf growth 48h inconclusive, Sm TGR inh 50.1µM
COc1cccc(CNC(=O)c2cc(-c3cccs3)nc3ccccc23)c1	none (no result: Pf growth 96h, Pf growth 48h, AmpC no deterg, SARS PLpro yeast)
N=c1n(CCN2CCCC2)c2ccccc2n1CC(O)c1ccco1 (centres undefined)	Pf growth 48h inconclusive, AmpC inh detg inconclusive
CCc1cc(C(=O)Nc2nc(-c3ccccn3)cs2)sc1C	Pf growth 96h inconclusive, Pf growth 48h 4.15µM
COc1ccccc1/C=N/NC(=O)C1=NNC(c2ccccc2)(c2ccccc2)C1	Pf growth 96h inconclusive, Pf growth 48h 7.4µM, Sm TGR inh inconclusive, AmpC inh detg inconclusive
CNNC(=S)Nc1ccc(Cl)cc1	none
Cn1c(=O)c(=O)n(C)c2cc(S(=O)(=O)CCC(=O)Nc3cccc(C(F)(F)F)c3)ccc21	Pf growth 96h 10µM
NC(=O)CCCCC1CCSS1 (centres undefined)	Pf growth 96h 11µM, Pf growth 48h inconclusive (no result: AmpC no deterg, SARS PLpro yeast, Sm TGR inh, AmpC inh detg)
CCC(C)N1CCN(C(=O)C2CCN(S(=O)(=O)c3c(C)noc3/C=C/c3ccco3)CC2)CC1 (centres undefined)	Pf growth 48h inconclusive, Sm TGR inh 45µM
Cc1cccc(N2CCN(C(=O)Cn3nc(Cc4cccnc4)c4ccccc4c3=O)CC2)c1C	none (no result: Pf growth 96h, Pf growth 48h, AmpC no deterg, SARS PLpro yeast)
COc1ccc(S(=O)(=O)CCC(=O)NCCc2cccc(C)c2)cc1	Pf growth 96h inconclusive, AmpC inh detg inconclusive (no result: Pf growth 48h)
COc1ccc(NS(=O)(=O)c2ccc3oc(SC(C)C(N)=O)nc3c2)cc1 (centres undefined)	Pf growth 96h 4.7µM, Pf growth 48h 2.3µM
Nc1c(C(=O)Nc2cccc(F)c2)c2ccccn2c1C(=O)c1ccccc1	none (no result: Pf growth 96h, Pf growth 48h, AmpC no deterg, SARS PLpro yeast)
O=C(NCCCOc1cccc(CN2CCCCC2)c1)c1ccc(Cl)c(Cl)c1	Pf growth 96h 2.3µM, Pf growth 48h inconclusive
O=C(CCN1CCN2CCCC2C1)N1c2ccccc2Sc2ccc(Cl)cc21 (centres undefined)	Pf growth 96h 10.7µM!, Pf growth 48h inconclusive
CC(=O)c1cc2c(cc1NC(=O)c1cnn(-c3ccc(C)cc3)c1-n1cccc1)OCO2	none (no result: Pf growth 96h, Pf growth 48h, AmpC no deterg, SARS PLpro yeast)
O=C(/C=C/c1ccc([N+](=O)[O-])cc1)Nc1ncc([N+](=O)[O-])s1	AmpC no deterg inconclusive
O=C(CCS(=O)(=O)c1ccc(Br)s1)Nc1ccccc1Br	none
Cc1cc(/C=C2\C(=N)N3N=C(CC(=O)N4CCOCC4)SC3=NC2=O)c(C)n1-c1ccccc1	Pf growth 96h inconclusive, Pf growth 48h inconclusive, SARS PLpro yeast inconclusive
Cc1cc(C)cc(N2C(=O)CN(Cc3sccc3C)C2=S)c1	Pf growth 96h inconclusive, Pf growth 48h 9.3µM
COc1cccc(CSc2nc3n(n2)C(c2cccc(F)c2)C(C(=O)Nc2ccccc2C)=C(C)N3)c1 (centres undefined)	none (no result: Pf growth 96h, Pf growth 48h, AmpC no deterg, SARS PLpro yeast)
COc1ccccc1/C=N/NC(=O)c1c(-c2ccccc2)noc1C	Pf growth 96h 2.1µM
CCN(C(=O)COC(=O)c1cccc(S(=O)(=O)N2CCOCC2)c1)C1CCS(=O)(=O)C1 (centres undefined)	none
COc1ccc(Cl)cc1NC(=O)Cn1cnc2c1c(=O)n(C)c(=O)n2C	none (no result: Pf growth 96h, Pf growth 48h, AmpC no deterg, SARS PLpro yeast)
Cc1cccc(NC(=O)c2nc[nH]c2C(=O)NCCCCCNC(=O)OC(C)(C)C)c1	Pf growth 96h inconclusive, Pf growth 48h 2.6µM
Nc1cc(=O)[nH]c(SCc2cccc3ccccc23)n1	Pf growth 48h inconclusive

Bioassay records (PubChem)
